Tau fibril ThT: blocks human tau fibril formation measured by thioflavin T; recombinant tau K18 P301L, heparin-induced fibrillization, ThT fluorescence; Potency, µM (series often up to 57.4 µM), without a hit: at the highest dose activity, negative = inhibition, usual class: inhibitors; hit rate 2.1% among 270,000; AID 1460; further: nearly all actives have a fitted effect of over 55% in size
Target sequence (P10636 561-689 P618L limits assumed): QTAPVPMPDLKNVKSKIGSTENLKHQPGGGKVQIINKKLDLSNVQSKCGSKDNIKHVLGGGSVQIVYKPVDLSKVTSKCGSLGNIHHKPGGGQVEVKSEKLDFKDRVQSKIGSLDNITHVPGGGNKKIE
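Fibril formation assay: tau K18 P301L at 15 uM with trace Alexa 594 label, heparin inducer 20 uM, pH 7 sodium acetate buffer, 37 C for 6 hr; endpoint ThT signal.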
Tau fluor counter: counter-screen for tau fibril formation inhibitors. tau K18 P301L Alexa594 fluorescence, heparin fibrillization. Potency, µM (series often up to 57.7 µM), without a hit: top-dose activity change, negative = decrease. hit rate 0.93% among 280,000. AID 1463; further: nearly all actives have a fitted effect of over 55% in size
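Human tau K18 P301L (15 uM unlabeled, 0.24 uM Alexa 594-labeled) in 100 mM sodium acetate pH 7 with 20 uM heparin, 6 hr at 37 C. ThT 30 uM added, 1 hr ambient; Alexa 594 FP and total fluorescence read at 555/632 nm.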
RORg inh: blocks mouse ROR gamma transcriptional activity. hit rate 5.4% among 310,000. Potency, µM (doses to about 53.6 µM), for inactives: at the top dose activity change, negative = inhibition, actives largely listed as inhibitors. Drosophila S2 Gal4-RORgamma UAS-luciferase reporter, 20 h; further: nearly all actives have a fitted effect of over 60% in size
Target sequence (P51450 whole entry, looked up, the tested form may be a part): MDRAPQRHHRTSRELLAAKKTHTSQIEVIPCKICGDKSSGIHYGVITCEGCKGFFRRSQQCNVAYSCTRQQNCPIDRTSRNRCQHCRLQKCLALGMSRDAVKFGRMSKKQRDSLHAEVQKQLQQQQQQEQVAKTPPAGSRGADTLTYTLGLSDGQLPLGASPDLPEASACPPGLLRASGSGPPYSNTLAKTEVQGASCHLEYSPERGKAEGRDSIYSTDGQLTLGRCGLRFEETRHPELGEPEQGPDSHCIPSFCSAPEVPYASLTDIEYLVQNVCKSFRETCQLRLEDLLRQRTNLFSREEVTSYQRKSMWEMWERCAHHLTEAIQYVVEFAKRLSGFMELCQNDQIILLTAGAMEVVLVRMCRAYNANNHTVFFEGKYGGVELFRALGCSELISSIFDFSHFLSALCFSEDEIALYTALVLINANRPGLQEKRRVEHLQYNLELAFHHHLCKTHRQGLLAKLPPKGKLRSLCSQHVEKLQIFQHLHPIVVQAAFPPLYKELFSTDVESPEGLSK
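Using a luciferase readout, inhibitors were identified by reduced reporter activity in Drosophila cells coexpressing a copper-inducible Gal4–ROR gamma fusion and UAS-driven Photinus luciferase, incubated 20 hr after 700 uM copper sulfate.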
Tau FP inhib: blocks human tau fibril formation measured by polarization; P10636; K18 P301L tau heparin fibrillization, Alexa594 FP, 6 h; Potency, µM (titrated, usually from 57.7 µM), inactives show top-dose activity, negative = inhibition, usual class: inhibitors; hit rate 0.39% among 280,000; AID 1468; further: nearly all actives have a fitted effect of over 55% in size
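Human K18 P301L fragment (15 uM unlabeled plus 0.24 uM Alexa 594-labeled) in 100 mM sodium acetate pH 7 with compound, aggregation induced by 20 uM heparin for 6 hr at 37 C. ThT (30 uM) added for 1 hr, then Alexa 594 FP read.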
Gal4-VP16 FLuc: Gal4-VP16 reporter inhibition counter-screen | hit rate 3.5% among 310,000 | Drosophila S2 Gal4-VP16 UAS-luciferase, luminescence, 20 h | Potency, µM (titrated, usually from 53.6 µM), for inactives: at the highest dose activity, negative = inhibition, hits mostly inhibitors;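 further: Gal4-VP16 expression switched on by copper sulfate through the metallothionein promoter; nearly all actives have a fitted effect of over 50% in size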
An asterisk follows results filed as active; [ ] = dose if it differs, or a comment. Only some compounds are listed: those with a hit (about 7.3% of all), similar ones and a draw of the others. The call rests on the fitted dose curve; in most records, active means well fitted curve in the direction sought with a large enough effect; inconclusive means small, poorly fitted or top-dose-only effect, or another doubt; inactive means no such curve, though single readings can be large; an effect the other way counts as inactive or inconclusive. On the % scale 0 is the no-effect control and ±100 the full control effect; potency means the concentration at half of the fitted maximal effect.

Screening COc1ccccc1NC(=S)NC1CCC(CC2CCC(NC(=S)Nc3ccccc3OC)CC2)CC1 (centres undefined) returned Tau fibril ThT 2.8%, Tau fluor counter 0.9%, RORg inh 3.55µM*, Tau FP inhib -3.0% and Gal4-VP16 FLuc 3.16µM*.
`Cc1cccc(NCC(=O)N/N=C\c2ccc[nH]2)c1` gave Tau fluor counter -13.1%, RORg inh 8.91µM*, Tau FP inhib 0.2% and Gal4-VP16 FLuc inconclusive.
CCOC(=O)N1CCC(NC(=O)CSCc2nc(-c3ccc(OC)cc3)oc2C)CC1 was read as RORg inh -41.7% and Gal4-VP16 FLuc -6.4%.
`CCOc1cc(/C=N/NC(=O)c2ccccn2)ccc1OC(=O)c1ccc(F)cc1` gave RORg inh 17.8µM* and Gal4-VP16 FLuc inconclusive.
Nc1ccc([N+](=O)[O-])c(N)c1 was read as RORg inh 26.9% and Gal4-VP16 FLuc 8.3%.
Cc1ccc2oc(C(=O)NCCCN3CCOCC3)c(C)c2c1 was read as RORg inh 2.1% and Gal4-VP16 FLuc 0.7%.
Screening CSC(=NC#N)N1CCN(c2ccc([N+](=O)[O-])cc2)CC1 returned Tau fibril ThT 2µM*, Tau fluor counter -21.0%, RORg inh inconclusive, Tau FP inhib 0.1% and Gal4-VP16 FLuc 9.0%[10 µM].
For O=C1CC(Nc2ccccc2)C(=O)N1CCc1ccccc1 (centres undefined) the results were Tau fibril ThT -5.2%, Tau fluor counter -3.5%, RORg inh inconclusive, Tau FP inhib 8.1% and Gal4-VP16 FLuc 20.8%.
For NC(=O)c1ccc(NC(=O)COC(=O)c2c3c(nc4ccccc24)/C(=C\c2cccs2)CCC3)cc1 the results were Tau fibril ThT -10.2%, Tau fluor counter inconclusive, RORg inh 4.47µM*, Tau FP inhib 4.47µM* and Gal4-VP16 FLuc 5.01µM*.
For S=C1NC2=C(C(c3ccc(Br)cc3)N1)N1CCC2CC1 (centres undefined) the results were Tau fibril ThT -10.9%, Tau fluor counter 3.5%, RORg inh 8.91µM*, Tau FP inhib 6.8% and Gal4-VP16 FLuc -7.3%.
For C/C(=N\Nc1nc2ccccc2[nH]1)c1ccc2c(c1)OCCO2 the results were Tau fibril ThT 14.1µM*, Tau fluor counter inconclusive, RORg inh 7.08µM*, Tau FP inhib 1.9% and Gal4-VP16 FLuc inconclusive.
CCc1cccc(NC(=O)CCN2C(=O)c3ccccc3Sc3ncccc32)c1 was read as Tau fibril ThT -0.3%, Tau fluor counter -7.6% and Tau FP inhib 0.9%.
Screening Cc1ccc(OCC(=O)Nc2ccc(O)c(C(=O)O)c2)cc1C returned Tau fibril ThT -5.0%, Tau fluor counter 4.3%, RORg inh -53.8%, Tau FP inhib 7.0% and Gal4-VP16 FLuc inconclusive.
COc1ccc(/C(C)=N/Nc2nncc3ccccc23)cc1 was read as RORg inh inconclusive and Gal4-VP16 FLuc -10.5%.
`COc1ccc(/C=N/NC(=S)Nc2ccccc2[N+](=O)[O-])cc1O` gave Tau fibril ThT 4.47µM*, Tau fluor counter 15.8µM*[quencher], RORg inh 5.62µM*, Tau FP inhib -4.8% and Gal4-VP16 FLuc 3.16µM*.
Screening C/C(=N\Nc1ccc([N+](=O)[O-])cc1[N+](=O)[O-])c1cc2c(ccc3ccccc32)oc1=O returned Tau fibril ThT inconclusive, Tau fluor counter -7.9%, RORg inh -18.7%, Tau FP inhib -9.3% and Gal4-VP16 FLuc -4.1%.
`CC(C)NC(=S)N/N=C1\CCCCc2ccccc21` gave Tau fibril ThT -8.4%, Tau fluor counter -13.6%, RORg inh 0.794µM*, Tau FP inhib -13.0% and Gal4-VP16 FLuc 2µM*.
CCCCNC(=S)NNC(=O)c1cc(C2CC2)nc2ccccc12 was read as RORg inh 6.31µM* and Gal4-VP16 FLuc inconclusive.
COc1ccc(NCc2nc3ccccc3n2CCOc2ccc(C)cc2)cc1 was read as Tau fibril ThT inconclusive, Tau fluor counter inconclusive, RORg inh 20µM*, Tau FP inhib 2.6% and Gal4-VP16 FLuc inconclusive.
For COc1ccc(NC(=S)N(CCN2CCCCC2)Cc2ccco2)cc1 the results were Tau fibril ThT 2.7%, Tau fluor counter -2.5%, RORg inh inconclusive, Tau FP inhib -3.9% and Gal4-VP16 FLuc -11.5%.
For C=CCOc1ccc(/C=N\NC(N)=S)cc1 the results were Tau fibril ThT -2.6%, Tau fluor counter -18.2%, RORg inh 32.0%, Tau FP inhib 12.1% and Gal4-VP16 FLuc 24.4%.
ON/C=N/C(=S)Nc1ncc(C(F)(F)F)cc1Cl was read as Tau fibril ThT 2.4%, Tau fluor counter 3.8%, RORg inh 1.58µM*, Tau FP inhib -0.4% and Gal4-VP16 FLuc inconclusive.
Cc1nc(Nc2ccccc2)sc1C was read as Tau fibril ThT -15.4%, Tau fluor counter -14.4%, RORg inh 3.55µM*, Tau FP inhib 5.7% and Gal4-VP16 FLuc 12.6µM*.
For CCOc1ccc(NC(=O)CCS(=O)(=O)c2cccc3nonc23)cc1 the results were Tau fibril ThT -6.6%, Tau fluor counter -15.8% and Tau FP inhib -12.9%.
For C/C=C/c1ccc2oc(-c3ccc(O)cc3)c(C)c2c1 the results were Tau fibril ThT 17.8µM*, Tau fluor counter 14.1µM*[quencher], RORg inh inconclusive, Tau FP inhib inconclusive and Gal4-VP16 FLuc inconclusive.
Screening CCn1c(O)c(N=Nc2ccc3ccccc3n2)c2ccccc21 returned Tau fibril ThT 3.98µM*, Tau fluor counter -18.3%, RORg inh inconclusive, Tau FP inhib 2.1% and Gal4-VP16 FLuc 2.8%.
`CCCCC1CCC(c2nc(-c3ccccn3)no2)CC1` (centres undefined) gave Tau fibril ThT inconclusive, Tau fluor counter -7.2%, RORg inh inconclusive, Tau FP inhib 7.9% and Gal4-VP16 FLuc 12.6µM*.
For COc1cccc(C=NCCNC(=O)c2nonc2N)c1O the results were Tau fibril ThT inconclusive, Tau fluor counter -5.7%, RORg inh inconclusive, Tau FP inhib -2.9% and Gal4-VP16 FLuc -18.0%.
Screening O=[N+]([O-])c1ccc(N2CCCCC2)cc1N1CCOCC1 returned Tau fibril ThT inconclusive, Tau fluor counter -5.9%, RORg inh 1.7%, Tau FP inhib -11.4% and Gal4-VP16 FLuc -6.3%.
`C/C(CC(=O)Nc1ccc2c(c1)OCO2)=N\NC(=O)c1ccccc1N` gave Tau fibril ThT -15.0%, Tau fluor counter -19.2%, RORg inh -33.8%, Tau FP inhib -0.8% and Gal4-VP16 FLuc -6.4%.
C/C(=N\NC(=O)c1cccc(N/N=C(\C)c2ccccc2)c1)c1ccccc1 was read as Tau fibril ThT inconclusive, Tau fluor counter -26.1%, RORg inh inconclusive, Tau FP inhib 16.2% and Gal4-VP16 FLuc inconclusive.
`CCCc1cc(=O)oc2cc(OCC(=O)N3CCN(C(=O)C4COc5ccccc5O4)CC3)ccc12` (centres undefined) gave RORg inh 24.0% and Gal4-VP16 FLuc -6.8%.
For Cc1c(-c2n[nH]c(=S)n2-c2ccc(Br)cc2)nnn1-c1ccc(Cl)cc1 the results were Tau fibril ThT -9.0%, Tau fluor counter -8.0%, RORg inh -9.5%, Tau FP inhib 6.0% and Gal4-VP16 FLuc 6.5%[10 µM].
`CCOC(=O)CN1C(=O)S/C(=C/c2cccc([N+](=O)[O-])c2O)C1=O` gave Tau fibril ThT 12.6µM*, Tau fluor counter -23.3%, RORg inh 20.2%, Tau FP inhib 3.7% and Gal4-VP16 FLuc -8.9%.

Screening results: PubChem BioAssay, National Center for Advancing Translational Sciences (NCATS)
